The record followed here is PubChem BioAssay.

Structures are written as SMILES. Active and inactive are the calls of the source. Unless noted, how the calls were made is not given here.

Assay [1] can be described thus: compounds altering circadian rhythm period length – cell-based, LOPAC library, luminescence reporter (AID 2774).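 Further: values are relative to mean of DMSO wells on each plate.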 The note with it: circadian reporter cells, at 7 µM, actives lie on both sides.
For assay [2], the system named is Hepatitis C virus NS3 helicase. The assay can be described thus: blockers of NS3h binding to ssDNA – biochemical, fluorescence polarization, LOPAC1280 library, primary screen (AID 687035; in the data active means inhibition above about 37%). The note with it: Purified HCV NS3 helicase, Cy5-dT15 ssDNA binding fluorescence polarization; stronger effect = higher value; concentration not given here. (Fluorescence polarisation rises when a labelled molecule tumbles more slowly, as on binding a larger partner.)

The nature of assay [3]: compounds altering Cy5-DNA-NS3h complex signal – biochemical, LOPAC1280, artefact control for HCV NS3 helicase inhibitor project (AID 687037). The settings on record: Cy5-DNA-NS3h complex fluorescence interference counterscreen. Background: The purpose of a counterscreen is to sort out artefacts and off-target activity.
Assay [4] can be described thus: viability loss with induced miR-34 in A549 – imaging, A549 dox-inducible miR-34, nuclei and caspase counts, primary screen (AID 1347080;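 active means compounds whose cell count with miR-34 switched on is under 0.7 times the count with it off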). The settings on record: A549 miR-34 inducible, Hoechst nuclei count, 48 h.
Assay [5] in a line: blockers of cellular phospholipid synthesis – cell-based, LOPAC library, screen 4, primary screen (AID 1347384). The settings on record: animal cells, phospholipid biosynthesis inhibition screen; at 10 µM.
The nature of assay [6]: galactose survival enhancers in mitochondrial complex I cybrids – cell-based, galactose medium, ATP luminescence, primary screen (AID 1645843;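 active means z-score of at least 1.8 in each of two replicates, scored against plate mean and spread of sample wells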;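 further: positive z means more ATP and so rescue of galactose-driven cybrid death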). The note with it: complex I mutant cybrid cells, 72 h, stronger effect = higher value.
Assay [7] can be described thus: P. berghei load reduction in hepatocytes – cell-based, HepG2, luciferase luminescence, HepG2 viability, primary screen (AID 624349; in the data active means parasite load remaining mostly below about 12%, no sharp cut-off; inactive means mostly above about 10%;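 further: 100% = mean of DMSO negative control wells on the same plate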). The settings on record: P. berghei liver stage in HepG2, luciferase luminescence, concentration not given here; parasite load remaining: stronger effect = lower value; viability: measured here: HepG2 viability without parasites.
[8] abbreviates: stronger effect = lower value, cell number ratio, induced over uninduced.
Setting [9] is: measured here: relative caspase fold change +Dox/-Dox.
Where [10] appears, read: measured here: total cells with miR-34 induction, stronger effect = lower value.
The mark [11] stands for this setting: measured here: total cells without miR-34 induction.

As to `C=CCN1CCc2c(cc(O)c(O)c2Br)[C@@H](c2ccccc2)C1`, the period change in assay [1] was 0.175 h (inactive). The inhibition – broadly, the drop in the measured response relative to a control, in per cent – in assay [2] is -2% (inactive). For the same compound, the fluorescence ratio (interference) in assay [3] is 1 (inactive). Besides, the fold change in assay [4] (setting [8]) was 1.09 (inactive); in assay [4] (setting [9]), 2.06. In addition, the cell count amounted to 5920 in assay [4] (setting [10]) and 5430 in assay [4] (setting [11]). Besides, the result in assay [5] was inactive. Further, the z-score in assay [6] was -1.42 (inactive).

In the case of `Nc1ncnc2c1ncn2[C@@H]1O[C@H](COP(=O)(O)OP(=O)(O)OP(=O)(O)OP(=O)(O)OC[C@@H]2O[C@H](n3cnc4c(N)ncnc43)C(O)[C@@H]2O)[C@H](O)C1O` (some centres not stated), in assay [1], the period change was 0.05 h (inactive). Besides, in assay [2], the inhibition is 3% (inactive). In assay [3], the fluorescence ratio (interference) is 1 (inactive). The results for the fold change in assay [4] (setting [8]) and in assay [4] (setting [9]) were 0.899 (inactive) and 1.4, respectively. Besides, the cell count in assay [4] (setting [10]) came to 8750; in assay [4] (setting [11]), 9730. Besides, in assay [5], the compound was classed as inactive. Besides, in assay [6], the z-score was 4.53 (active).

In the case of `O=[N+]([O-])c1ccc(CNc2nc(NCc3cccc(C(F)(F)F)c3)nc3nc[nH]c23)cc1`, the parasite load remaining in assay [7] is 41.7% (inactive). In addition, the viability (commonly a read-out of living cells in per cent, often relative to untreated cells) in assay [7] was 142%. The values for the fold change in assay [4] (setting [8]) and in assay [4] (setting [9]) were 1.02 (inactive) and 2.13, respectively. Also, the results for the cell count in assay [4] (setting [10]) and in assay [4] (setting [11]) were 7880 and 7740, respectively. In addition, in assay [5], the outcome was inactive. In addition, the z-score in assay [6] is -0.05 (inactive).

Take `CNCCc1cnc(CCC(c2ccccc2)c2ccccc2)[nH]1`: the inhibition in assay [2] was -4% (inactive). Also, the fluorescence ratio (interference) in assay [3] is 1 (inactive). Besides, the fold change is 1.13 (inactive) in assay [4] (setting [8]) and 0.656 in assay [4] (setting [9]). Moreover, the cell count in assay [4] (setting [10]) came to 5430; in assay [4] (setting [11]) it was 4810. The call in assay [5] was inactive. For the same compound, the z-score in assay [6] was -0.725 (inactive).

`O=c1ccc2c(OCCCCc3ccccc3)c3ccoc3cc2o1`: the inhibition in assay [2] was 0% (inactive). Besides, in assay [3], the fluorescence ratio (interference) is 1 (inactive). Also, the fold change in assay [4] (setting [8]) is 1.08 (inactive); in assay [4] (setting [9]), 1.92. Further, the cell count in assay [4] (setting [10]) was 8160; in assay [4] (setting [11]), 7580. For the same compound, the compound was classed as inactive in assay [5]. The z-score in assay [6] was -0.515 (inactive).

As for `Nc1nc(OCC2CCCCC2)c2[nH]cnc2n1`, the inhibition in assay [2] was -2% (inactive). Also, the fluorescence ratio (interference) in assay [3] is 1 (inactive). The results for the fold change in assay [4] (setting [8]) and in assay [4] (setting [9]) were 1.47 (inactive) and 1.19, respectively. Besides, the cell count turned out to be 7330 in assay [4] (setting [10]) and 4990 in assay [4] (setting [11]). Besides, the outcome in assay [5] was inactive. Moreover, the z-score in assay [6] is -0.68 (inactive).

Turning to `O=c1[nH]c(=S)[nH]c(-c2ccccc2)c1Cc1c(O)ccc2ccccc12`, the inhibition in assay [2] is 0% (inactive). In assay [3], the fluorescence ratio (interference) is 1 (inactive). For the same compound, the fold change in assay [4] (setting [8]) was 0.946 (inactive); in assay [4] (setting [9]), 1.58. Also, the cell count in assay [4] (setting [10]) was 8710; in assay [4] (setting [11]) it was 9210. The compound was classed as inactive in assay [5]. Further, the z-score in assay [6] is 0.53 (inactive).

Take `O=C1/C(=C/c2ccsc2)CC/C1=C\c1cccs1`: in assay [2], the inhibition is -4% (inactive). In addition, the fluorescence ratio (interference) in assay [3] was 1 (inactive). The fold change in assay [4] (setting [8]) is 0.99 (inactive); in assay [4] (setting [9]), 1.31. The cell count in assay [4] (setting [10]) was found to be 9920; in assay [4] (setting [11]), 10000. Moreover, the compound was classed as inactive in assay [5]. Besides, the z-score in assay [6] is 1.23 (inactive).

Regarding `Cc1cc2c(cc1Cl)N(C(=O)Nc1ccc(Oc3cccnc3C)nc1)CC2`, the inhibition in assay [2] is -2% (inactive). Also, the fluorescence ratio (interference) in assay [3] is 0.9 (inactive). The fold change in assay [4] (setting [8]) was 0.93 (inactive); in assay [4] (setting [9]), 1.1. For the same compound, the values for the cell count in assay [4] (setting [10]) and in assay [4] (setting [11]) were 4820 and 5180, respectively. For the same compound, in assay [5], the call was inactive. For the same compound, the z-score in assay [6] is -1.26 (inactive).

For `CN(C)CCCc1cc(C(=O)Nc2ccc(-c3ccncc3)cc2)ccc1O`, the inhibition in assay [2] was -1% (inactive). Also, in assay [3], the fluorescence ratio (interference) is 1 (inactive). In addition, the fold change in assay [4] (setting [8]) is 1 (inactive); in assay [4] (setting [9]), 1.13. The cell count in assay [4] (setting [10]) and in assay [4] (setting [11]) was 7450 each time. The call in assay [5] was inactive. The z-score in assay [6] was 1.58 (inactive).

On to `C=CCNc1ncnc2ccc(Br)cc12`, for which, in assay [2], the inhibition is 0% (inactive). For the same compound, in assay [3], the fluorescence ratio (interference) is 1 (inactive). Besides, the fold change in assay [4] (setting [8]) is 0.949 (inactive); in assay [4] (setting [9]), 0.896. The cell count was 7410 in assay [4] (setting [10]) and 7810 in assay [4] (setting [11]). For the same compound, the result in assay [5] was inactive. Further, the z-score in assay [6] is -1.29 (inactive).

In the case of `c1ccc2c(c1)CCC[C@H]2Nc1nc2ccccc2[nH]1`, the inhibition in assay [2] is -3% (inactive). The fluorescence ratio (interference) in assay [3] was 1 (inactive). In addition, the fold change is 1.09 (inactive) in assay [4] (setting [8]) and 0.557 in assay [4] (setting [9]). In addition, the cell count in assay [4] (setting [10]) was found to be 7820; in assay [4] (setting [11]), 7150. The compound was classed as inactive in assay [5]. Moreover, the z-score in assay [6] is -0.675 (inactive).

Turning to `O=C(c1ccc(Cl)cc1)N1CCN(c2ccc([N+](=O)[O-])c3ncccc23)CC1`, the inhibition in assay [2] was 0% (inactive). For the same compound, the fluorescence ratio (interference) in assay [3] is 1 (inactive). The fold change in assay [4] (setting [8]) is 0.912 (inactive); in assay [4] (setting [9]), 1.42. Moreover, the cell count is 6530 in assay [4] (setting [10]) and 7170 in assay [4] (setting [11]). For the same compound, the call in assay [5] was inactive. Also, the z-score in assay [6] was -1 (inactive).

`O=C1NCc2c1c1c3ccccc3[nH]c1c1[nH]c3ccccc3c21`: the inhibition in assay [2] was -1% (inactive). Also, in assay [3], the fluorescence ratio (interference) was 1 (inactive). For the same compound, the values for the fold change in assay [4] (setting [8]) and in assay [4] (setting [9]) were 1.15 (inactive) and 0.688, respectively. Also, the cell count is 1560 in assay [4] (setting [10]) and 1350 in assay [4] (setting [11]). Moreover, in assay [5], the call was inactive. In addition, the z-score in assay [6] is -0.89 (inactive).

For `N[C@H](C(=O)O)[C@H](Cc1ccccc1)C(=O)O`, in assay [2], the inhibition was -1% (inactive). The fluorescence ratio (interference) in assay [3] is 1 (inactive). Besides, the figures for the fold change in assay [4] (setting [8]) and in assay [4] (setting [9]) were 0.97 (inactive) and 1.76, respectively. In addition, the cell count came to 10400 in assay [4] (setting [10]) and 10700 in assay [4] (setting [11]). Besides, the call in assay [5] was inactive. The z-score in assay [6] was 0.705 (inactive).

As for `COc1ccc(CCn2nnnc2C2(c3ccc(C)cc3)CC2)cc1`, the inhibition in assay [2] is -4% (inactive). The fluorescence ratio (interference) in assay [3] is 1.1 (inactive). Also, the values for the fold change in assay [4] (setting [8]) and in assay [4] (setting [9]) were 1.09 (inactive) and 0.893, respectively. Besides, the cell count in assay [4] (setting [10]) was found to be 8770; in assay [4] (setting [11]), 8010. Further, in assay [5], the call was inactive. In assay [6], the z-score was -0.23 (inactive).

Turning to `Cc1cc(NC2CCCCC2)nc(-n2nc(C)cc2C)n1`, the inhibition in assay [2] is -5% (inactive). For the same compound, the fluorescence ratio (interference) in assay [3] is 1 (inactive). Further, the fold change was 1.09 (inactive) in assay [4] (setting [8]) and 0.728 in assay [4] (setting [9]). The values for the cell count in assay [4] (setting [10]) and in assay [4] (setting [11]) were 9360 and 8610, respectively. In assay [5], the compound was called inactive. For the same compound, the z-score in assay [6] is -1.04 (inactive).

Consider `Cc1cc(Cn2cnc3c2C[C@@H](C(=O)O)N(C(=O)C(c2ccccc2)c2ccccc2)C3)ccc1N`, for which the inhibition in assay [2] is 0% (inactive). Besides, in assay [3], the fluorescence ratio (interference) was 1 (inactive). Moreover, the results for the fold change in assay [4] (setting [8]) and in assay [4] (setting [9]) were 1.01 (inactive) and 2.03, respectively. For the same compound, the cell count in assay [4] (setting [10]) is 10300; in assay [4] (setting [11]), 10200. For the same compound, in assay [5], the result was inactive. Further, the z-score in assay [6] is 0.405 (inactive).

`CN1Cc2sccc2C(c2ccc(O)c(O)c2)C1` (configuration not stated): the inhibition in assay [2] is -3% (inactive). Also, the fluorescence ratio (interference) in assay [3] was 1 (inactive). Further, the figures for the fold change in assay [4] (setting [8]) and in assay [4] (setting [9]) were 1.06 (inactive) and 2.13, respectively. Moreover, the cell count in assay [4] (setting [10]) is 10300; in assay [4] (setting [11]), 9720. For the same compound, the compound was called inactive in assay [5]. Besides, the z-score in assay [6] is -1.25 (inactive).

In the case of `N[C@H](CCCP(=O)(O)O)C(=O)O`, the inhibition in assay [2] is -1% (inactive). The fluorescence ratio (interference) in assay [3] is 1.1 (inactive). Besides, the fold change is 0.903 (inactive) in assay [4] (setting [8]) and 1.61 in assay [4] (setting [9]). Also, the cell count in assay [4] (setting [10]) was 9420; in assay [4] (setting [11]), 10400. Further, the compound was called inactive in assay [5]. Besides, the z-score in assay [6] was 0.08 (inactive).
